# Key:
# Assay in all cases: DAPPL (digital affinity profiling via proximity ligation, sequencing); 10 mM Tris-HCl pH 7.5, 50 mM NaCl, 1 mM DTT, 4% glycerol, room temperature, 30 min; GST-TFs on glutathione beads, 16-mer random dsDNA library, 0.1% formaldehyde crosslink after washing; high values mean tight binding
# [1] = biological target: T1, FLI1 (Homo sapiens, UniProt Q01543 1-452); conditions: protein: recombinant; tags: N-terminal GST; dsDNA, one strand shown
# T1 sequence: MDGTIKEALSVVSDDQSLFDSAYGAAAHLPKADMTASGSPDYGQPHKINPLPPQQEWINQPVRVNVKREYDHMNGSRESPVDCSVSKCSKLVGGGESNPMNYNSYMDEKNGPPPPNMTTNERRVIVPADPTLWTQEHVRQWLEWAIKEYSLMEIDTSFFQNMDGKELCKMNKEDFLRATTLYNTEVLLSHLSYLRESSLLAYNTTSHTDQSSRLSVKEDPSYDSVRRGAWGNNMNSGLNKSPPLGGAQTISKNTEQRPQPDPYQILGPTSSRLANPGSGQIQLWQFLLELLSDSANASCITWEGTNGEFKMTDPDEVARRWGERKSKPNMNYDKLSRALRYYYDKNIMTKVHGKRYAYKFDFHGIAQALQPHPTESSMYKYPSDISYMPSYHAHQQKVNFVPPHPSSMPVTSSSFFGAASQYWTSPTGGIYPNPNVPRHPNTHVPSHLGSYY
# In short: (§1)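 After expression in yeast as GST fusions, human transcription factors were bound to glutathione beads, DNA-barcoded and mixed with a tag-only sample. The pools were incubated with 200 nmole of a 16-mer random double-stranded DNA library in Tris/NaCl/DTT/glycerol buffer (30 min, room temperature), washed and crosslinked with 0.1% formaldehyde. Proximity ligation with BsaI/T4 ligase ran for 1 h at 37 °C, before PCR amplification and sequencing on an Illumina NextSeq500. Binding signal is a hexamer's read frequency for a factor divided by its frequency for the tag-only sample.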
# [2] = biological target: T2, ELK1 (Homo sapiens, UniProt P19419 1-428); conditions: protein: recombinant; tags: N-terminal GST; dsDNA, one strand shown
# T2 sequence: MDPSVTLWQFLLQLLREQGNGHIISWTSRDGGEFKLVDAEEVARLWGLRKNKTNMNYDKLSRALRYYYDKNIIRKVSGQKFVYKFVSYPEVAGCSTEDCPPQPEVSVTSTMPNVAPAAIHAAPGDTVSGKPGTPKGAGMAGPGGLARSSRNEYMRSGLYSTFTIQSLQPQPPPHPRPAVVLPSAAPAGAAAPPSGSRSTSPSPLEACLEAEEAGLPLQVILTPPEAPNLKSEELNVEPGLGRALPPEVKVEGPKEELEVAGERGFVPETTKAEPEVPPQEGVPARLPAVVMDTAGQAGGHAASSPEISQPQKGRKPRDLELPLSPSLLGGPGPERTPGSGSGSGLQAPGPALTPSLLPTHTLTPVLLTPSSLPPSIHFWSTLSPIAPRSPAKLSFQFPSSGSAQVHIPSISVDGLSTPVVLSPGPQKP
# In short: as §1
# [3] = biological target: T3, GABPA (Homo sapiens, UniProt Q06546 1-454); conditions: protein: recombinant; tags: N-terminal GST; dsDNA, one strand shown
# T3 sequence: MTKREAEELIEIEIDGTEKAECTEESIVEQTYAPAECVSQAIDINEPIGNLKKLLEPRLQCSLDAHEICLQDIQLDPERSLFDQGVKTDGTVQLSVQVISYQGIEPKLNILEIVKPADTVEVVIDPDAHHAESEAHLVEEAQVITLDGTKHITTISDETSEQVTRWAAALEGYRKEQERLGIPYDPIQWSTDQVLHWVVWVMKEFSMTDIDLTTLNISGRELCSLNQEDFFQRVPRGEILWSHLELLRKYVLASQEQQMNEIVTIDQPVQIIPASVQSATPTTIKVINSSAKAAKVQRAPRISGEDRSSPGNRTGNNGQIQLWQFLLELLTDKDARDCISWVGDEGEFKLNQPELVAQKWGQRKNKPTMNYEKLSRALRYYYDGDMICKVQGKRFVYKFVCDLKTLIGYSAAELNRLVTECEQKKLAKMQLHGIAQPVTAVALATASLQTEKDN
# In short: as §1
# [4] = biological target: T4, ERG (Homo sapiens, UniProt P11308 1-479); conditions: protein: recombinant; tags: N-terminal GST; dsDNA, one strand shown
# T4 sequence: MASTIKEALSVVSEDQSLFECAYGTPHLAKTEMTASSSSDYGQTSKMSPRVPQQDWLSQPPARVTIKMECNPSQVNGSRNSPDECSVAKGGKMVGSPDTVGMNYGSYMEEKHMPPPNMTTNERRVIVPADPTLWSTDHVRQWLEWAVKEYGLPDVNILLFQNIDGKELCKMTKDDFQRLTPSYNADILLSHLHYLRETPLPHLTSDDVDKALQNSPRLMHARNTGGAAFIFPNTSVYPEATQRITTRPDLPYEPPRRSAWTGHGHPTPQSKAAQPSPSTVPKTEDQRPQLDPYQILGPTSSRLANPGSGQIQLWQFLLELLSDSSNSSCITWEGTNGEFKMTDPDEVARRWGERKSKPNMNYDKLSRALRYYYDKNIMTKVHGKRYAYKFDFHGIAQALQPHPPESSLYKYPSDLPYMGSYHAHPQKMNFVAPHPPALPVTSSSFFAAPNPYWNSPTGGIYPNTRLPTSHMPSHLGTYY
# In short: as §1
# [5] = biological target: ELF1 (Homo sapiens, UniProt P32519 1-619); conditions: protein: recombinant; tags: N-terminal GST; dsDNA, one strand shown
# In short: as §1
# [6] = biological target: T5, EHF (Homo sapiens, UniProt Q9NZC4 1-300); conditions: protein: recombinant; tags: N-terminal GST; dsDNA, one strand shown
# T5 sequence: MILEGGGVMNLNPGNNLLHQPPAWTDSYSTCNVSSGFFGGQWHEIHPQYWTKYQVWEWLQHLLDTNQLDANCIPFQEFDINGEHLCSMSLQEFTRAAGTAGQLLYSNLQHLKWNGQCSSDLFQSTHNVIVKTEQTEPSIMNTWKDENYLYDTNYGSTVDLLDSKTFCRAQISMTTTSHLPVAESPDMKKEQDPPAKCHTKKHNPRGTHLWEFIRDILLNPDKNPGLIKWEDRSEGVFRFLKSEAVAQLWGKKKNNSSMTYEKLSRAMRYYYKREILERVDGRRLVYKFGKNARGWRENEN
# In short: as §1
# [7] = biological target: SPI1 (Homo sapiens, UniProt P17947 1-270); conditions: protein: recombinant; tags: N-terminal GST; dsDNA, one strand shown
# In short: as §1
# [8] = biological target: SPIB (Homo sapiens, UniProt Q01892 1-262); conditions: protein: recombinant; tags: N-terminal GST; dsDNA, one strand shown
# In short: as §1
# [9] = biological target: T6, ELK3 (Homo sapiens, UniProt P41970 1-407); conditions: protein: recombinant; tags: N-terminal GST; dsDNA, one strand shown
# T6 sequence: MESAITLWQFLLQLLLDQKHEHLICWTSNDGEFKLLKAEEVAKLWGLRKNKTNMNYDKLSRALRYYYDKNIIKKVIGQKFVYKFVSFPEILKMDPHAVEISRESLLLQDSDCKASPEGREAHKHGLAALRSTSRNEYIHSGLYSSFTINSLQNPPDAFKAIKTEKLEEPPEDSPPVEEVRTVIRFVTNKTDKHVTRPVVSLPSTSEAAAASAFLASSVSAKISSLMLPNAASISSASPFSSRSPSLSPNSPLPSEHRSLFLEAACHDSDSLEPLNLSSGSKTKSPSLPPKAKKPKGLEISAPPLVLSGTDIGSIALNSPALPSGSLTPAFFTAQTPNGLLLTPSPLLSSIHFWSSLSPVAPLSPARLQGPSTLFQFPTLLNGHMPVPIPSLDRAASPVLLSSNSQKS
# In short: as §1
# [10] = biological target: T7, FEV (Homo sapiens, UniProt Q99581 1-238); conditions: protein: recombinant; tags: N-terminal GST; dsDNA, one strand shown
# T7 sequence: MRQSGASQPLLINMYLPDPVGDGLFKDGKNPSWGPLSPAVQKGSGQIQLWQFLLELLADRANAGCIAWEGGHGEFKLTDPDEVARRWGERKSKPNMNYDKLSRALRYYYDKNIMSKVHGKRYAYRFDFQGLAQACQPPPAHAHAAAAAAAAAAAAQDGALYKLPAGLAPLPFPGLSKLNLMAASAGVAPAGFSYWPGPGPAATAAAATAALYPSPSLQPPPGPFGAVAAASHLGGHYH
# In short: as §1
# [11] = biological target: ETV5 (Homo sapiens, UniProt P41161 1-510); conditions: protein: recombinant; tags: N-terminal GST; dsDNA, one strand shown
# In short: as §1
# [12] = biological target: HSF1 (Homo sapiens, UniProt Q00613 1-529); conditions: protein: recombinant; tags: N-terminal GST; chain copies: 3; dsDNA, one strand shown
# In short: as §1
# [13] = biological target: T8, SPIC (Homo sapiens, UniProt Q8N5J4 1-248); conditions: protein: recombinant; tags: N-terminal GST; dsDNA, one strand shown
# T8 sequence: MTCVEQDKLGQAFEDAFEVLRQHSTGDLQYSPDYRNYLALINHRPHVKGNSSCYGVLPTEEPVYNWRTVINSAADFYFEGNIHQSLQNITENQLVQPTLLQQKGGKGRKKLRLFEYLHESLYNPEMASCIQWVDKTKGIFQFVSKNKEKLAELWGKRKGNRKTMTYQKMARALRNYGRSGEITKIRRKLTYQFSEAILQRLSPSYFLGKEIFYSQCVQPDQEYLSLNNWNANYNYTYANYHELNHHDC
# In short: as §1
# [14] = biological target: ELF4 (Homo sapiens, UniProt Q99607 1-663); conditions: protein: recombinant; tags: N-terminal GST; dsDNA, one strand shown
# In short: as §1
# [15] = biological target: T9, ELK4 (Homo sapiens, UniProt P28324-2 1-405); conditions: protein: recombinant; tags: N-terminal GST; dsDNA, one strand shown
# T9 sequence: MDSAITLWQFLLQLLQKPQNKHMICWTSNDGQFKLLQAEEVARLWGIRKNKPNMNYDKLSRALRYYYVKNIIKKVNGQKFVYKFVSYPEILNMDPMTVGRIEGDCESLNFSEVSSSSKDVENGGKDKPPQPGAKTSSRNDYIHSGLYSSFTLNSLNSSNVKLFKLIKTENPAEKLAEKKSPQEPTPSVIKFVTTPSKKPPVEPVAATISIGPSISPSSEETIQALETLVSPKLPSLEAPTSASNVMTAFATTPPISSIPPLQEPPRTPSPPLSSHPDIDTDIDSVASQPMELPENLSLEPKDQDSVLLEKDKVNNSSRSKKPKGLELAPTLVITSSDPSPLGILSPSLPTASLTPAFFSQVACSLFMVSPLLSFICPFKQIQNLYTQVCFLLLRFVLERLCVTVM
# In short: as §1
# [16] = biological target: T10, ETV2 (Homo sapiens, UniProt O00321 1-342); conditions: protein: recombinant; tags: N-terminal GST; dsDNA, one strand shown
# T10 sequence: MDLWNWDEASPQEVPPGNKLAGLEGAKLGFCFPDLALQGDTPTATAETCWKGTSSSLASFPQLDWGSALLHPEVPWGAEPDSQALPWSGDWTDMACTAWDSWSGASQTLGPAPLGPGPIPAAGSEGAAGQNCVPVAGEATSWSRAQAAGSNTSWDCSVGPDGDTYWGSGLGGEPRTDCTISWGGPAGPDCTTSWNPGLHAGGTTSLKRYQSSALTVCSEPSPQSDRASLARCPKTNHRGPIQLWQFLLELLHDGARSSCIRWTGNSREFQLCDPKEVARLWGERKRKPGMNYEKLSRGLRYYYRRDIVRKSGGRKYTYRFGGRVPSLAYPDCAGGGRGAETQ
# In short: as §1
# [17] = biological target: T11, ELF3 (Homo sapiens, UniProt P78545 1-371); conditions: protein: recombinant; tags: N-terminal GST; dsDNA, one strand shown
# T11 sequence: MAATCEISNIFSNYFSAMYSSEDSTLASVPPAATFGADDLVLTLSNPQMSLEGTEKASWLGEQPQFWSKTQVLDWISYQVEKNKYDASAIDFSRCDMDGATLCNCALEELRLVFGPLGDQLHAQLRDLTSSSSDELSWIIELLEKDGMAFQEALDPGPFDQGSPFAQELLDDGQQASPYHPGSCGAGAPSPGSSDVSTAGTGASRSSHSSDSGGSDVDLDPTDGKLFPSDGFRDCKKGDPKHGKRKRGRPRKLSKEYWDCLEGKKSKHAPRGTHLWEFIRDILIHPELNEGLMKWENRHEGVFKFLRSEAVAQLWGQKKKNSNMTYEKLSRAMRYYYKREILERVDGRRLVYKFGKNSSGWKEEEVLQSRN
# In short: as §1
# [18] = biological target: CRX (Homo sapiens, UniProt O43186 1-299); conditions: protein: recombinant; tags: N-terminal GST; dsDNA, one strand shown
# In short: as §1
# [19] = biological target: ETV1 (Homo sapiens, UniProt P50549 1-477); conditions: protein: recombinant; tags: N-terminal GST; dsDNA, one strand shown
# In short: as §1
# Sequence of SPIB (Q01892 whole entry): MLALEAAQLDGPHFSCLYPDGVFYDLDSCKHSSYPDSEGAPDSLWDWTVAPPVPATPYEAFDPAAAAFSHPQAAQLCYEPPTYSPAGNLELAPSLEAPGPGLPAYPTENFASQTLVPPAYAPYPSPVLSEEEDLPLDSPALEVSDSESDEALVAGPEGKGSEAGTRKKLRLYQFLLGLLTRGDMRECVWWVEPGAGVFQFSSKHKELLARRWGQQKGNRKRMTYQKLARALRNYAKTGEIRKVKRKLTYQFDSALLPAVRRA
# Sequence of CRX (O43186 whole entry): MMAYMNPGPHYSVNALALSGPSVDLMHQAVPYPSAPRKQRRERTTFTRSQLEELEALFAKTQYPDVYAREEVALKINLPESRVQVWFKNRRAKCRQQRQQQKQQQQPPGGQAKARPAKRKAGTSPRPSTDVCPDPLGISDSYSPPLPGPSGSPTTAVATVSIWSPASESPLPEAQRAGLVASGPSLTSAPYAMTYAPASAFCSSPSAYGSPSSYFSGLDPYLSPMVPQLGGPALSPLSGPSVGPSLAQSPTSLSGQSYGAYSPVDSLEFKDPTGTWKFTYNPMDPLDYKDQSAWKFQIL
# Sequence of ETV5 (P41161 whole entry): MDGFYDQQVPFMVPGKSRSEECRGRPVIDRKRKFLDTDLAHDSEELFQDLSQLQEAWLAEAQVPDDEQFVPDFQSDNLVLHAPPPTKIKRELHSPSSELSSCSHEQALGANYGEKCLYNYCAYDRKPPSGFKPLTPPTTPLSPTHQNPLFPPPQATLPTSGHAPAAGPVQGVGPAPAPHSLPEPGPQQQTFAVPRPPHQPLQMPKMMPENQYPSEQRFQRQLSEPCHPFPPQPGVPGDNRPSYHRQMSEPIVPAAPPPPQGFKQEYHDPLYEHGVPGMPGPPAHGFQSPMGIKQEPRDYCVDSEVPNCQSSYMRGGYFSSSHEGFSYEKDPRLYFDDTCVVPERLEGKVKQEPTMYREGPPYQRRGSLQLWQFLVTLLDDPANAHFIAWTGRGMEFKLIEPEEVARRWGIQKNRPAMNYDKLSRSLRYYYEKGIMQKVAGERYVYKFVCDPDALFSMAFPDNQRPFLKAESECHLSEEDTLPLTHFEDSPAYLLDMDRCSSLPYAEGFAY
# Sequence of ELF1 (P32519 whole entry): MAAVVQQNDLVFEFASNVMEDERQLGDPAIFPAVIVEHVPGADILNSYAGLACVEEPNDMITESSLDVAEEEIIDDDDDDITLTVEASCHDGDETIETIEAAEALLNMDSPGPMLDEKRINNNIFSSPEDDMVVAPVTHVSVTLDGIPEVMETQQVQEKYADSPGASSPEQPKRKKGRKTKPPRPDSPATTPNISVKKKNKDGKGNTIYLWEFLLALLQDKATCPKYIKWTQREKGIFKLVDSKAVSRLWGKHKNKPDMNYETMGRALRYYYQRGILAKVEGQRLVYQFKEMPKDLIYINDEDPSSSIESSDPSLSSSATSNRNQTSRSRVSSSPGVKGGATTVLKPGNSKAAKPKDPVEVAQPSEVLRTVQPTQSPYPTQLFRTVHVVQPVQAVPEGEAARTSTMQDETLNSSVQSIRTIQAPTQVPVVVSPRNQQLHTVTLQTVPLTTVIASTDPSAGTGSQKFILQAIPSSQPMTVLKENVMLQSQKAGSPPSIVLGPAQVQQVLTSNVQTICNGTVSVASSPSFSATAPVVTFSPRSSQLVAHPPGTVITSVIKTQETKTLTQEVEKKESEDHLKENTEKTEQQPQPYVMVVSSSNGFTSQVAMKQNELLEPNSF
# Sequence of ELF4 (Q99607 whole entry): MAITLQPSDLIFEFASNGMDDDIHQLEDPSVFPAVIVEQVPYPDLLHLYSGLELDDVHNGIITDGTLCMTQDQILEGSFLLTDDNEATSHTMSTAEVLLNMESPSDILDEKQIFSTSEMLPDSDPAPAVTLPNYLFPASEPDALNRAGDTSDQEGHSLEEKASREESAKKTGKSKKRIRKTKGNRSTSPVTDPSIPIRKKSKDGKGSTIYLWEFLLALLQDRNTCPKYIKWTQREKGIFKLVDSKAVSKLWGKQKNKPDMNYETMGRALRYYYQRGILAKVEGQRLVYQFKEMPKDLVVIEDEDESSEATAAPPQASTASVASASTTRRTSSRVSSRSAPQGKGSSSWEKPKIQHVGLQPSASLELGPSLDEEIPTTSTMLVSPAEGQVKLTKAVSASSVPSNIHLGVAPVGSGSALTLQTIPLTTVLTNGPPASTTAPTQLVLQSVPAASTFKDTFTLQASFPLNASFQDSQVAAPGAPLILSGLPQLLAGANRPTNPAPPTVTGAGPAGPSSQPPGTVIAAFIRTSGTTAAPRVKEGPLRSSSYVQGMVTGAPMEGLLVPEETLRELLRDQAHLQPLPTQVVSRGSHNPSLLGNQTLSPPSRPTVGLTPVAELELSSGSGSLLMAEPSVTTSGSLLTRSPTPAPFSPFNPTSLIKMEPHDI
# Sequence of HSF1 (Q00613 whole entry): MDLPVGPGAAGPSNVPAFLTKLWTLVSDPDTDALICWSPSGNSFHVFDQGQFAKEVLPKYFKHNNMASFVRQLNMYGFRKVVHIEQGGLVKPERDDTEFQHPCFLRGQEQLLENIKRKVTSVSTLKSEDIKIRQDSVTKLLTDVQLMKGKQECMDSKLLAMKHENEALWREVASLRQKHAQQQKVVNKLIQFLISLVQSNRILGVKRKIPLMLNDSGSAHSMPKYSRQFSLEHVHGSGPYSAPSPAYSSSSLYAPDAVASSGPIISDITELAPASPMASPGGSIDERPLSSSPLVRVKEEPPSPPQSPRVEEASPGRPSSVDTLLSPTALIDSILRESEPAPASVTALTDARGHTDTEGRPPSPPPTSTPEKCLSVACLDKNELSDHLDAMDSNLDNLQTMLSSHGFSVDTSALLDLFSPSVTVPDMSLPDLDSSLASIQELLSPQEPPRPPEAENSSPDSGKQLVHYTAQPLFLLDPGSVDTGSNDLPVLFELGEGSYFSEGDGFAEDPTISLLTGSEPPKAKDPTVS
# Sequence of ETV1 (P50549 whole entry): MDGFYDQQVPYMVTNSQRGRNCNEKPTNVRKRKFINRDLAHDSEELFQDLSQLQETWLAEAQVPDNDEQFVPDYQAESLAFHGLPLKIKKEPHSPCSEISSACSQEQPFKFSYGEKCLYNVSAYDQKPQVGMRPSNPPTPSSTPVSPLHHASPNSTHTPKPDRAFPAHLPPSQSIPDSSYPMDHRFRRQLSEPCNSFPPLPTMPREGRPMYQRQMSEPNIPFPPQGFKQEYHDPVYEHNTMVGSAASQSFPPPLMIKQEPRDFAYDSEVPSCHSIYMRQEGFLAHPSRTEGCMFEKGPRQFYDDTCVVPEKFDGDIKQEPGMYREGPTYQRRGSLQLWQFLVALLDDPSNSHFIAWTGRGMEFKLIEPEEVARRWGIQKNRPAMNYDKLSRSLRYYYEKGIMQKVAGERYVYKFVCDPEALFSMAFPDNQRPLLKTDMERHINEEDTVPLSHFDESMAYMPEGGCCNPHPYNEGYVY
sequence,measurement,setting,value
CCTACT,binding signal,[1],"1.73 fold enrichment (6-mer frequency, TF over GST control)"
same,binding signal,[2],"1.61 fold enrichment (6-mer frequency, TF over GST control)"
same,binding signal,[3],"1.53 fold enrichment (6-mer frequency, TF over GST control)"
same,binding signal,[4],"1.54 fold enrichment (6-mer frequency, TF over GST control)"
same,binding signal,[5],"1.73 fold enrichment (6-mer frequency, TF over GST control)"
same,binding signal,[6],"1.69 fold enrichment (6-mer frequency, TF over GST control)"
same,binding signal,[7],"1.77 fold enrichment (6-mer frequency, TF over GST control)"
same,binding signal,[8],"1.76 fold enrichment (6-mer frequency, TF over GST control)"
same,binding signal,[9],"1.55 fold enrichment (6-mer frequency, TF over GST control)"
same,binding signal,[10],"1.62 fold enrichment (6-mer frequency, TF over GST control)"
same,binding signal,[11],"1.57 fold enrichment (6-mer frequency, TF over GST control)"
same,binding signal,[12],"1.48 fold enrichment (6-mer frequency, TF over GST control)"
same,binding signal,[13],"1.64 fold enrichment (6-mer frequency, TF over GST control)"
same,binding signal,[14],"1.7 fold enrichment (6-mer frequency, TF over GST control)"
same,binding signal,[15],"1.76 fold enrichment (6-mer frequency, TF over GST control)"
same,binding signal,[16],"1.61 fold enrichment (6-mer frequency, TF over GST control)"
same,binding signal,[17],"1.41 fold enrichment (6-mer frequency, TF over GST control)"
same,binding signal,[18],"1.61 fold enrichment (6-mer frequency, TF over GST control)"
same,binding signal,[19],"1.49 fold enrichment (6-mer frequency, TF over GST control)"

# From article PMC7862700, “An all-to-all approach to the identification of sequence-specific readers for epigenetic DNA modifications on cytosine”
